Source: publication PMC11006913

Columns and labels:
Experiment in all cases: PBM; 200 nM protein, PBS
Conditions in all cases: dsDNA, one strand shown
PRRX1 [1] = target: PRRX1 (Homo sapiens, UniProt P54821 80-166, F113S)
PRRX1 [2] = target: PRRX1 (Homo sapiens, UniProt P54821 80-166)
VENTX = target: T1, VENTX (Homo sapiens, UniProt O95231 78-163, Y115F)
T1 sequence: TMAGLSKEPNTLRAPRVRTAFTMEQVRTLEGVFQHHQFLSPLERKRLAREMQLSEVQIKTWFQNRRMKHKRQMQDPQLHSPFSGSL

NKX2-6 = target: T2, NKX2-6 (Homo sapiens, UniProt A6NCS4 118-204, R150C)
T2 sequence: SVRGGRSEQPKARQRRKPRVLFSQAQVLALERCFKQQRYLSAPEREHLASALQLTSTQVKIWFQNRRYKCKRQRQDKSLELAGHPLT

HOXD13 [3] = target: HOXD13 (Homo sapiens, UniProt P35453 263-343, T313R)
Chain of HOXD13 (Homo sapiens, UniProt P35453 263-343, T313R) (P35453 263-343 T313R): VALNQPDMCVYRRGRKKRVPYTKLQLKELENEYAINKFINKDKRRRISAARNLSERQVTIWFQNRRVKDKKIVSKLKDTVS

HOXD13 [4] = target: HOXD13 (Homo sapiens, UniProt P35453 263-343)
Chain of HOXD13 (Homo sapiens, UniProt P35453 263-343) (P35453 263-343): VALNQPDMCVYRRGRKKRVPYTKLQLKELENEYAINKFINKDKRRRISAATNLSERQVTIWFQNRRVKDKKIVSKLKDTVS

HOXD13 [5] = target: HOXD13 (Homo sapiens, UniProt P35453 263-343, T313A)
Chain of HOXD13 (Homo sapiens, UniProt P35453 263-343, T313A) (P35453 263-343 T313A): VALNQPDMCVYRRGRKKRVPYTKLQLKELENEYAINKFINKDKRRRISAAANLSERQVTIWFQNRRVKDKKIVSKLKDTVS

PROP1 [6] = target: PROP1 (Homo sapiens, UniProt O75360 56-141)
Chain of PROP1 (Homo sapiens, UniProt O75360 56-141) (O75360 56-141): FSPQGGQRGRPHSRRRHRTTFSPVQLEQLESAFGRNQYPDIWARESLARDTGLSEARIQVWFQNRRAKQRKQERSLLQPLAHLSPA

PROP1 [7] = target: PROP1 (Homo sapiens, UniProt O75360 56-141, R99H)
Chain of PROP1 (Homo sapiens, UniProt O75360 56-141, R99H) (O75360 56-141 R99H): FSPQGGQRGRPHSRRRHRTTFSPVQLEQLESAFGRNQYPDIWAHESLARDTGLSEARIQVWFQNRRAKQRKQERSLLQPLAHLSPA

PROP1 [8] = target: PROP1 (Homo sapiens, UniProt O75360 56-141, F88S)
Chain of PROP1 (Homo sapiens, UniProt O75360 56-141, F88S) (O75360 56-141 F88S): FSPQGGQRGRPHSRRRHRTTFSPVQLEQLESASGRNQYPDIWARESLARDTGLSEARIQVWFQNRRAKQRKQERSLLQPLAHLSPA

HOXB4 [9] = target: HOXB4 (Homo sapiens, UniProt P17483 148-234)
Chain of HOXB4 (Homo sapiens, UniProt P17483 148-234) (P17483 148-234): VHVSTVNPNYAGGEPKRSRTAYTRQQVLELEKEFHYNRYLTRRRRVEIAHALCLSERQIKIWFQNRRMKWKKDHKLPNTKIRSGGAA

ALX4 [10] = target: ALX4 (Homo sapiens, UniProt Q9H161 200-286)
Chain of ALX4 (Homo sapiens, UniProt Q9H161 200-286) (Q9H161 200-286): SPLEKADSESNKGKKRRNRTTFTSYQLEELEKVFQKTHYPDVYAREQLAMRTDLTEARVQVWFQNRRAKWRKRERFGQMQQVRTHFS

ALX4 [11] = target: ALX4 (Homo sapiens, UniProt Q9H161 200-286, Q225E)
Chain of ALX4 (Homo sapiens, UniProt Q9H161 200-286, Q225E) (Q9H161 200-286 Q225E): as the sequence (Q9H161 200-286) above, with Q26E counted along it

HOXB4 [12] = target: HOXB4 (Homo sapiens, UniProt P17483 148-234, V174I)
Chain of HOXB4 (Homo sapiens, UniProt P17483 148-234, V174I) (P17483 148-234 V174I): as the sequence (P17483 148-234) above, with V27I counted along it

HOXC10 [13] = target: HOXC10 (Homo sapiens, UniProt Q9NYD6 254-340)
Chain of HOXC10 (Homo sapiens, UniProt Q9NYD6 254-340) (Q9NYD6 254-340): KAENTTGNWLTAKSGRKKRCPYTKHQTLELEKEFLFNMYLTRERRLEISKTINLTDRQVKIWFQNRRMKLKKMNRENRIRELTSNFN

HOXC10 [14] = target: HOXC10 (Homo sapiens, UniProt Q9NYD6 254-340, K271E)
Chain of HOXC10 (Homo sapiens, UniProt Q9NYD6 254-340, K271E) (Q9NYD6 254-340 K271E): as the sequence (Q9NYD6 254-340) above, with K18E counted along it

VAX1 [15] = target: VAX1 (Homo sapiens, UniProt Q5SQQ9 86-172)
Chain of VAX1 (Homo sapiens, UniProt Q5SQQ9 86-172) (Q5SQQ9 86-172): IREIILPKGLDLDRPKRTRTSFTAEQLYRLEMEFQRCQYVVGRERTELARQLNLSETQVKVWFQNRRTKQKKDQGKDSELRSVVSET

VAX1 [16] = target: VAX1 (Homo sapiens, UniProt Q5SQQ9 86-172, T142I)
Chain of VAX1 (Homo sapiens, UniProt Q5SQQ9 86-172, T142I) (Q5SQQ9 86-172 T142I): as the sequence (Q5SQQ9 86-172) above, with T57I counted along it

VAX1 [17] = target: VAX1 (Homo sapiens, UniProt Q5SQQ9 86-172, K157R)
Chain of VAX1 (Homo sapiens, UniProt Q5SQQ9 86-172, K157R) (Q5SQQ9 86-172 K157R): as the sequence (Q5SQQ9 86-172) above, with K72R counted along it

ALX3 [18] = target: ALX3 (Homo sapiens, UniProt O95076 139-225, N203Q)
Chain of ALX3 (Homo sapiens, UniProt O95076 139-225, N203Q) (O95076 139-225 N203Q): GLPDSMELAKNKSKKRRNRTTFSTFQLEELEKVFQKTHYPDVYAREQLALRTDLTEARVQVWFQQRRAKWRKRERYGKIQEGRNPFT

ALX3 [19] = target: ALX3 (Homo sapiens, UniProt O95076 139-225)
Chain of ALX3 (Homo sapiens, UniProt O95076 139-225) (O95076 139-225): as the sequence (O95076 139-225 N203Q) above, with Q65N counted along it

ALX3 [20] = target: ALX3 (Homo sapiens, UniProt O95076 139-225, L168Q)
Chain of ALX3 (Homo sapiens, UniProt O95076 139-225, L168Q) (O95076 139-225 L168Q): as the sequence (O95076 139-225 N203Q) above, with L30Q, Q65N counted along it

ALX3 [21] = target: ALX3 (Homo sapiens, UniProt O95076 139-225, L168V)
Chain of ALX3 (Homo sapiens, UniProt O95076 139-225, L168V) (O95076 139-225 L168V): as the sequence (O95076 139-225 N203Q) above, with L30V, Q65N counted along it

ALX3 [22] = target: ALX3 (Homo sapiens, UniProt O95076 139-225, N203S)
Chain of ALX3 (Homo sapiens, UniProt O95076 139-225, N203S) (O95076 139-225 N203S): as the sequence (O95076 139-225 N203Q) above, with Q65S counted along it

Chain of PRRX1 (Homo sapiens, UniProt P54821 80-166) (P54821 80-166): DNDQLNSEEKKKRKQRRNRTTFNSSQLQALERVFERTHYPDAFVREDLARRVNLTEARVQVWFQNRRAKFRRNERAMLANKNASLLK
Chain of PRRX1 (Homo sapiens, UniProt P54821 80-166, F113S) (P54821 80-166 F113S): as the sequence (P54821 80-166) above, with F34S counted along it

## CCCTTGCG
PRRX1 [1]
  binding signal: 9.08 upbm affinity estimate (log intensity, higher = more binding, comparable within an allelic series)
PRRX1 [2]
  binding signal: 9.11 upbm affinity estimate (log intensity, higher = more binding, comparable within an allelic series)

## TAATGACA
VENTX
  binding signal: 11.5 upbm affinity estimate (log intensity, higher = more binding, comparable within an allelic series)

## CCTAATGA
VENTX
  binding signal: 11.5 upbm affinity estimate (log intensity, higher = more binding, comparable within an allelic series)

## ACCGCCGG
NKX2-6
  binding signal: 9.49 upbm affinity estimate (log intensity, higher = more binding, comparable within an allelic series)

## CGGGGGTC
NKX2-6
  binding signal: 9.26 upbm affinity estimate (log intensity, higher = more binding, comparable within an allelic series)

## CTGGCGGC
HOXD13 [3]
  binding signal: 9.52 upbm affinity estimate (log intensity, higher = more binding, comparable within an allelic series)
HOXD13 [4]
  binding signal: 9.59 upbm affinity estimate (log intensity, higher = more binding, comparable within an allelic series)
HOXD13 [5]
  binding signal: 9.5 upbm affinity estimate (log intensity, higher = more binding, comparable within an allelic series)

## CGAGGCAC
HOXD13 [3]
  binding signal: 9.57 upbm affinity estimate (log intensity, higher = more binding, comparable within an allelic series)
HOXD13 [4]
  binding signal: 9.71 upbm affinity estimate (log intensity, higher = more binding, comparable within an allelic series)
HOXD13 [5]
  binding signal: 9.78 upbm affinity estimate (log intensity, higher = more binding, comparable within an allelic series)

## TAATGATA
PROP1 [6]
  binding signal: 9.99 upbm affinity estimate (log intensity, higher = more binding, comparable within an allelic series)
PROP1 [7]
  binding signal: 9.25 upbm affinity estimate (log intensity, higher = more binding, comparable within an allelic series)
PROP1 [8]
  binding signal: 7.61 upbm affinity estimate (log intensity, higher = more binding, comparable within an allelic series)

## CCAGCTCG
HOXB4 [9]
  binding signal: 7.72 upbm affinity estimate (log intensity, higher = more binding, comparable within an allelic series)
ALX4 [10]
  binding signal: 8.09 upbm affinity estimate (log intensity, higher = more binding, comparable within an allelic series)
ALX4 [11]
  binding signal: 8.29 upbm affinity estimate (log intensity, higher = more binding, comparable within an allelic series)
HOXB4 [12]
  binding signal: 7.66 upbm affinity estimate (log intensity, higher = more binding, comparable within an allelic series)

## CAGAAGGC
HOXB4 [9]
  binding signal: 7.78 upbm affinity estimate (log intensity, higher = more binding, comparable within an allelic series)
HOXB4 [12]
  binding signal: 7.7 upbm affinity estimate (log intensity, higher = more binding, comparable within an allelic series)

## GAGCTGCA
HOXB4 [9]
  binding signal: 7.7 upbm affinity estimate (log intensity, higher = more binding, comparable within an allelic series)
HOXB4 [12]
  binding signal: 7.45 upbm affinity estimate (log intensity, higher = more binding, comparable within an allelic series)

## CCGGTGAG
HOXB4 [9]
  binding signal: 7.55 upbm affinity estimate (log intensity, higher = more binding, comparable within an allelic series)
HOXB4 [12]
  binding signal: 7.62 upbm affinity estimate (log intensity, higher = more binding, comparable within an allelic series)

## AGCCCCCA
HOXB4 [9]
  binding signal: 7.49 upbm affinity estimate (log intensity, higher = more binding, comparable within an allelic series)
HOXB4 [12]
  binding signal: 7.6 upbm affinity estimate (log intensity, higher = more binding, comparable within an allelic series)

## GCAGGGCC
HOXB4 [9]
  binding signal: 7.4 upbm affinity estimate (log intensity, higher = more binding, comparable within an allelic series)
HOXC10 [13]
  binding signal: 10 upbm affinity estimate (log intensity, higher = more binding, comparable within an allelic series)
HOXB4 [12]
  binding signal: 7.46 upbm affinity estimate (log intensity, higher = more binding, comparable within an allelic series)
HOXC10 [14]
  binding signal: 10 upbm affinity estimate (log intensity, higher = more binding, comparable within an allelic series)
VAX1 [15]
  binding signal: 6.92 upbm affinity estimate (log intensity, higher = more binding, comparable within an allelic series)
VAX1 [16]
  binding signal: 7 upbm affinity estimate (log intensity, higher = more binding, comparable within an allelic series)
VAX1 [17]
  binding signal: 6.86 upbm affinity estimate (log intensity, higher = more binding, comparable within an allelic series)

## AAACGAGT
HOXB4 [9]
  binding signal: 9.6 upbm affinity estimate (log intensity, higher = more binding, comparable within an allelic series)
HOXB4 [12]
  binding signal: 9.41 upbm affinity estimate (log intensity, higher = more binding, comparable within an allelic series)

## GCTGCGCC
HOXB4 [9]
  binding signal: 7.58 upbm affinity estimate (log intensity, higher = more binding, comparable within an allelic series)
ALX4 [10]
  binding signal: 8.05 upbm affinity estimate (log intensity, higher = more binding, comparable within an allelic series)
ALX4 [11]
  binding signal: 8.03 upbm affinity estimate (log intensity, higher = more binding, comparable within an allelic series)
HOXB4 [12]
  binding signal: 7.62 upbm affinity estimate (log intensity, higher = more binding, comparable within an allelic series)
ALX3 [18]
  binding signal: 7.68 upbm affinity estimate (log intensity, higher = more binding, comparable within an allelic series)
ALX3 [19]
  binding signal: 7.52 upbm affinity estimate (log intensity, higher = more binding, comparable within an allelic series)
PROP1 [6]
  binding signal: 6.8 upbm affinity estimate (log intensity, higher = more binding, comparable within an allelic series)
PROP1 [7]
  binding signal: 6.45 upbm affinity estimate (log intensity, higher = more binding, comparable within an allelic series)
ALX3 [20]
  binding signal: 7.66 upbm affinity estimate (log intensity, higher = more binding, comparable within an allelic series)
ALX3 [21]
  binding signal: 7.62 upbm affinity estimate (log intensity, higher = more binding, comparable within an allelic series)
PROP1 [8]
  binding signal: 6.48 upbm affinity estimate (log intensity, higher = more binding, comparable within an allelic series)
ALX3 [22]
  binding signal: 7.7 upbm affinity estimate (log intensity, higher = more binding, comparable within an allelic series)

## ACACGAGC
HOXB4 [9]
  binding signal: 7.84 upbm affinity estimate (log intensity, higher = more binding, comparable within an allelic series)
HOXB4 [12]
  binding signal: 7.68 upbm affinity estimate (log intensity, higher = more binding, comparable within an allelic series)

## GACCGTGC
HOXB4 [9]
  binding signal: 7.54 upbm affinity estimate (log intensity, higher = more binding, comparable within an allelic series)
PRRX1 [1]
  binding signal: 9.27 upbm affinity estimate (log intensity, higher = more binding, comparable within an allelic series)
HOXB4 [12]
  binding signal: 7.53 upbm affinity estimate (log intensity, higher = more binding, comparable within an allelic series)
PRRX1 [2]
  binding signal: 9.23 upbm affinity estimate (log intensity, higher = more binding, comparable within an allelic series)

## CGGTCACG
HOXB4 [9]
  binding signal: 7.89 upbm affinity estimate (log intensity, higher = more binding, comparable within an allelic series)
HOXB4 [12]
  binding signal: 7.75 upbm affinity estimate (log intensity, higher = more binding, comparable within an allelic series)
